Reference: PubChem BioAssay (NCATS)
Results filed as inconclusive are left out. Active and inactive are the calls of the source. Calls come from the whole dose curve; as a rule, active = well fitted curve in the direction sought with a large enough effect; inconclusive = small, poorly fitted or top-dose-only effect, or another doubt; inactive = no such curve, though single readings can be large; an effect the other way counts as inactive or inconclusive.

Key:
HACAT = assay: qHTS assay to identify novel small-molecules to repurpose for Merkel cell carcinoma treatment (AID 1296009); conditions: MCC and control cell lines, CellTiter-Glo viability, 72 h; at 44.8 µM (top of the series) unless noted; note: nearly all actives have a fitted effect of over 60% in size
Method in brief: (§1)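 CellTiter-Glo luminescence after 72 hr compound exposure at 37 degree celsius gave cell viability. Libraries NPC and MIPE were run as 8- and 11-point dose responses; RLUs normalized to DMSO (negative) and no-cell (cytotoxicity) controls.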

NIH3T3 = assay: as above; conditions: MCC and control cell lines, CellTiter-Glo viability, 72 h; at 44.8 µM (top of the series) unless noted
Method in brief: as §1

C33A = assay: Primary qHTS to identify gynecologic anti-cancer compounds using libraries of approved drugs and bioactive compounds (AID 1345084); conditions: Gynecologic cancer cell panel viability, ATPlite luminescence, 48 h; series mostly up to 57.5 µM; note: % is set by controls: 0 for no effect and ±100 for the full control effect; nearly all actives have a fitted effect of over 55% in size
Method in brief: (§2)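 Cells, 1,000 per well, plated 16 h, then exposed 48 h at 37 C to compounds. Viability by ATPlite luminescence after 15 min at room temperature.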

CAOV3 = assay: as above; conditions: Gynecologic cancer cell panel viability, ATPlite luminescence, 48 h; series mostly up to 57.5 µM
Method in brief: as §2

CASKI = assay: as above; conditions: Gynecologic cancer cell panel viability, ATPlite luminescence, 48 h; series mostly up to 57.5 µM
Method in brief: as §2

Es-2 = assay: as above; conditions: Gynecologic cancer cell panel viability, ATPlite luminescence, 48 h; series mostly up to 57.5 µM
Method in brief: as §2

HeLa = assay: as above; conditions: Gynecologic cancer cell panel viability, ATPlite luminescence, 48 h; series mostly up to 57.5 µM
Method in brief: as §2

Hek293T = assay: as above; conditions: Gynecologic cancer cell panel viability, ATPlite luminescence, 48 h, control line for the selectivity index; series mostly up to 57.5 µM
Method in brief: as §2

JEG-3 = assay: as above; conditions: Gynecologic cancer cell panel viability, ATPlite luminescence, 48 h; series mostly up to 57.5 µM
Method in brief: as §2

COc1ccccc1CN[C@H]1CCCN[C@H]1c1ccccc1
inactive: outcome (HACAT) | outcome (NIH3T3) | Potency (C33A) | Potency (CAOV3) | outcome (CASKI) | Potency (Es-2) | Potency (HeLa) | Potency (Hek293T) | Potency (JEG-3)

CC(=O)OC1C(O)/C(C)=C\C2C(OC(=O)c3ccccc3)C(C)CC2(OC(C)=O)C(OC(C)=O)C(C)/C=C/C(C)(C)C1OC(C)=O (configuration not stated)
inactive: outcome (HACAT) inactive [at 17.4 µM] | outcome (NIH3T3) inactive [at 17.4 µM] | Potency (C33A) | Potency (CAOV3) | outcome (CASKI) | Potency (Es-2) | Potency (HeLa) | Potency (Hek293T) | Potency (JEG-3)

C/C=C/C=C/C1=C2C(=O)C3(C)C4C(C(=O)CC(O)/C=C/C)=C(O1)C1(C)C2C2(C)OC1(O)C4(C)OC23O (configuration not stated)
inactive: outcome (HACAT) inactive [at 17.4 µM] | outcome (NIH3T3) inactive [at 17.4 µM] | Potency (C33A) | Potency (CAOV3) | outcome (CASKI) | Potency (Es-2) | Potency (HeLa) | Potency (Hek293T) | Potency (JEG-3)

OC[C@@]1(O)CO[C@@H](OC[C@H]2O[C@@H](OCc3ccccc3)[C@H](O)[C@@H](O)[C@@H]2O)[C@@H]1O
inactive: outcome (HACAT) inactive [at 17.4 µM] | outcome (NIH3T3) inactive [at 17.4 µM] | Potency (C33A) | Potency (CAOV3) | outcome (CASKI) | Potency (Es-2) | Potency (HeLa) | Potency (Hek293T) | Potency (JEG-3)

Nc1c(-c2ccccc2)nc(Cl)c2c(O)n[nH]c(=O)c12
inactive: outcome (HACAT) | outcome (NIH3T3) | Potency (C33A) | Potency (CAOV3) | outcome (CASKI) | Potency (Es-2) | Potency (HeLa) | Potency (Hek293T) | Potency (JEG-3)

O=C(O)CCc1cccc(O)c1O[C@@H]1O[C@H](CO)[C@@H](O)[C@H](O)[C@H]1O
inactive: outcome (HACAT) | outcome (NIH3T3) | Potency (C33A) | Potency (CAOV3) | outcome (CASKI) | Potency (Es-2) | Potency (HeLa) | Potency (Hek293T) | Potency (JEG-3)

C=C1CC2C3(C)C=CC(=O)OC(C)(C)C3CC(OC(C)=O)C2(C)C2C(=O)OC(C)C(=O)C12C (configuration not stated)
inactive: outcome (HACAT) inactive [at 17.4 µM] | outcome (NIH3T3) inactive [at 17.4 µM] | Potency (C33A) | Potency (CAOV3) | outcome (CASKI) | Potency (Es-2) | Potency (HeLa) | Potency (Hek293T) | Potency (JEG-3)

C=C1C(=O)OC[C@H]2C(C(=O)O)=CC3CC(C)(C)C[C@@]132 (some centres not stated)
inactive: outcome (HACAT) | outcome (NIH3T3) | Potency (C33A) | Potency (CAOV3) | outcome (CASKI) | Potency (Es-2) | Potency (HeLa) | Potency (Hek293T) | Potency (JEG-3)

CC1(C)CC[C@]2(C(=O)O)CC[C@]3(C)C(=CCC4[C@@]5(C)CC[C@H](O[C@@H]6O[C@H](C(=O)O)[C@@H](O)[C@H](O[C@@H]7O[C@H](CO)[C@H](O)[C@H](O)[C@H]7O)[C@H]6O[C@@H]6O[C@H](CO)[C@@H](O)[C@H](O)[C@H]6O)C(C)(C)C5CC[C@]43C)[C@@H]2C1 (some centres not stated)
inactive: outcome (HACAT) inactive [at 4.96 µM] | outcome (NIH3T3) inactive [at 4.96 µM] | activity change, negative = cytotoxicity (C33A) 4.15% [at 6.55 µM] | activity change, negative = cytotoxicity (CAOV3) 0.251% [at 6.55 µM] | activity change, negative = cytotoxicity (CASKI) 11.8% [at 6.55 µM] | activity change, negative = cytotoxicity (Es-2) -0.476% [at 6.55 µM] | activity change, negative = cytotoxicity (HeLa) -1.9% [at 6.55 µM] | activity change, negative = cytotoxicity (Hek293T) -0.735% [at 6.55 µM] | activity change, negative = cytotoxicity (JEG-3) 4.16% [at 6.55 µM]

C=C1C(O)CCC2(C)CC3(OC)OC(=O)C(C)=C3CC12 (configuration not stated)
inactive: outcome (HACAT) | outcome (NIH3T3) | Potency (C33A) | Potency (CAOV3) | outcome (CASKI) | Potency (Es-2) | Potency (HeLa) | Potency (Hek293T) | Potency (JEG-3)

CC1(C)CC[C@]2(C(=O)O[C@@H]3O[C@H](CO)[C@@H](O)[C@H](O)[C@H]3O)CC[C@]3(C)C(=CCC4[C@@]5(C)CC[C@H](O[C@@H]6O[C@H](C(=O)O)[C@@H](O)[C@H](O)[C@H]6OC6OC(CO)C(O)C(O)C6O)C(C)(C)C5CC[C@]43C)[C@@H]2C1 (some centres not stated)
inactive: outcome (HACAT) inactive [at 9.27 µM] | outcome (NIH3T3) inactive [at 9.27 µM] | activity change, negative = cytotoxicity (C33A) 0.935% [at 11.6 µM] | activity change, negative = cytotoxicity (CAOV3) 8.5% [at 11.6 µM] | activity change, negative = cytotoxicity (CASKI) 2.93% [at 11.6 µM] | activity change, negative = cytotoxicity (Es-2) 5.59% [at 11.6 µM] | activity change, negative = cytotoxicity (HeLa) 8.29% [at 11.6 µM] | activity change, negative = cytotoxicity (Hek293T) 25.2% [at 11.6 µM] | activity change, negative = cytotoxicity (JEG-3) 4.48% [at 11.6 µM]

CC(=O)O[C@@H](C[C@@H]1C=C(C)C(=O)O1)[C@H](C)[C@H]1CCC2[C@@]3(C)CC[C@H](O[C@@H]4O[C@H](CO)[C@@H](O)[C@H](O)[C@H]4O[C@@H]4O[C@@H](C)[C@H](O)[C@@H](O)[C@H]4O)C(C)(C)C3CC[C@@]2(C)[C@@]12COC(=O)C2 (some centres not stated)
inactive: outcome (HACAT) inactive [at 9.27 µM] | outcome (NIH3T3) inactive [at 9.27 µM] | activity change, negative = cytotoxicity (C33A) 13.5% [at 11.6 µM] | activity change, negative = cytotoxicity (CAOV3) 4.91% [at 11.6 µM] | activity change, negative = cytotoxicity (CASKI) 4.88% [at 11.6 µM] | activity change, negative = cytotoxicity (Es-2) 8.74% [at 11.6 µM] | activity change, negative = cytotoxicity (HeLa) 5.41% [at 11.6 µM] | activity change, negative = cytotoxicity (Hek293T) 15.9% [at 11.6 µM] | activity change, negative = cytotoxicity (JEG-3) -9.52% [at 11.6 µM]

CC(=O)O[C@@H]1[C@H](O[C@@H]2OC[C@](O)(CO)[C@H]2O)[C@@H](O[C@@H]2O[C@@H](C)[C@H](O)[C@@H](O[C@@H]3O[C@H](CO)[C@@H](O)[C@H](O)[C@H]3O)[C@H]2O)[C@H](OC(=O)[C@]23CCC(C)(C)C[C@H]2C2=CCC4[C@@]5(C)C[C@H](O)[C@H](O[C@@H]6O[C@H](C(=O)O)[C@@H](O)[C@H](O)[C@H]6O)[C@@](C)(C(=O)O)C5CC[C@@]4(C)[C@]2(C)CC3)O[C@@H]1C (some centres not stated)
inactive: outcome (HACAT) inactive [at 9.27 µM] | outcome (NIH3T3) inactive [at 9.27 µM] | activity change, negative = cytotoxicity (C33A) -1.36% [at 6.55 µM] | activity change, negative = cytotoxicity (CAOV3) 22.8% [at 6.55 µM] | activity change, negative = cytotoxicity (CASKI) 2.72% [at 6.55 µM] | activity change, negative = cytotoxicity (Es-2) 1.19% [at 6.55 µM] | activity change, negative = cytotoxicity (HeLa) -1.07% [at 6.55 µM] | activity change, negative = cytotoxicity (Hek293T) 4.41% [at 6.55 µM] | activity change, negative = cytotoxicity (JEG-3) -1.98% [at 6.55 µM]
